Where “and” joins values, the source holds several entries; their conditions need not be identical. Equal values may be shown once. About 83,000 compounds went through this panel and 20% of them were active in at least one assay; those are over-represented in the sample as a whole.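 Negative percent growth values reflect cell death: -40 means 40% of the cells present at the start died, and -100 means all died.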 Calls of active or inactive are those of the source. Rule for the calls: active = growth percent below 10; inactive = the rest.
Experiments:
Assay in all cases: NCI-60 one-dose screen, 48 h (100 = growth as untreated, 0 = no growth, -100 = all killed)
Conditions in all cases: 10 µM unless noted
HCT-15 colon = system: HCT-15 colon
HT29 colon = system: HT29 colon
SNB-75 CNS = system: SNB-75 CNS
SNB-19 CNS = system: SNB-19 CNS
U251 CNS = system: U251 CNS
PC-3 prostate = system: PC-3 prostate
SK-MEL-5 melanoma = system: SK-MEL-5 melanoma
UACC-62 melanoma = system: UACC-62 melanoma
LOX IMVI melanoma = system: LOX IMVI melanoma
SK-MEL-28 melanoma = system: SK-MEL-28 melanoma
SK-MEL-2 melanoma = system: SK-MEL-2 melanoma
EKVX NSCLC = system: EKVX NSCLC
SN12C renal = system: SN12C renal
UO-31 renal = system: UO-31 renal
TK-10 renal = system: TK-10 renal
ACHN renal = system: ACHN renal
CAKI-1 renal = system: CAKI-1 renal
A498 renal = system: A498 renal
CCRF-CEM leukemia = system: CCRF-CEM leukemia
MOLT-4 leukemia = system: MOLT-4 leukemia

Compound	growth (HCT-15 colon)	growth (HT29 colon)	growth (SNB-75 CNS)	growth (SNB-19 CNS)	growth (U251 CNS)	growth (PC-3 prostate)	growth (SK-MEL-5 melanoma)	growth (UACC-62 melanoma)	growth (LOX IMVI melanoma)	growth (SK-MEL-28 melanoma)	growth (SK-MEL-2 melanoma)	growth (EKVX NSCLC)	growth (SN12C renal)	growth (UO-31 renal)	growth (TK-10 renal)	growth (ACHN renal)	growth (CAKI-1 renal)	growth (A498 renal)	growth (CCRF-CEM leukemia)	growth (MOLT-4 leukemia)
CC(C)N=c1cc2n(-c3ccc(Cl)cc3)c3ccccc3nc-2cc1Nc1ccc(Cl)cc1	14.9% (inactive) and 21% (inactive) and 6.17% (active)	0.808% (active) and 6.25% (active) and -28.1% (active)	68.1% (inactive) and 53.7% (inactive) and 24.1% (inactive)	49.1% (inactive) and 60.7% (inactive) and 36.4% (inactive)	13.7% (inactive) and 33.5% (inactive) and 6.42% (active)	22.2% (inactive) and 29.7% (inactive) and 8.73% (active)	4.95% (active) and 12% (inactive) and -72.9% (active)	36% (inactive) and 34.9% (inactive) and 32.9% (inactive)	-20.7% (active) and -48.6% (active) and -80.9% (active)	67.7% (inactive) and 72.8% (inactive) and 57.9% (inactive)	-32.7% (active) and 0.294% (active) and -36.1% (active)	39.6% (inactive) and 23% (inactive) and 12.3% (inactive)	16.9% (inactive) and 25.6% (inactive) and 1.46% (active)	27.9% (inactive) and -17% (active) and -5.99% (active)	26.2% (inactive) and 58.6% (inactive) and 5.66% (active)	27.2% (inactive) and 30.9% (inactive) and 17.8% (inactive)	40.5% (inactive) and 22.6% (inactive) and 5.83% (active)	74.8% (inactive) and 18.4% (inactive)	15% (inactive) and 28.5% (inactive) and 1.85% (active)	
OCc1ccccn1	109% (inactive)	104% (inactive)	74.5% (inactive)	109% (inactive)	102% (inactive)	97.8% (inactive)	99.8% (inactive)	103% (inactive)	102% (inactive)	112% (inactive)	106% (inactive)	110% (inactive)	97.4% (inactive)	97.9% (inactive)	100% (inactive)	107% (inactive)	101% (inactive)	81.8% (inactive)	103% (inactive)	99.1% (inactive)
CNC(=O)c1ccc(C)c(-n2c(C)cc(OCc3ccc(F)cc3F)c(Br)c2=O)c1	91% (inactive) and 97.1% (inactive)	56.4% (inactive) and 76.5% (inactive)	63.3% (inactive) and 86.1% (inactive)	75.8% (inactive) and 91.1% (inactive)	80.1% (inactive) and 78.6% (inactive)	74.8% (inactive) and 66.5% (inactive)	56.4% (inactive) and 87.9% (inactive)	56.5% (inactive) and 73.4% (inactive)	83.2% (inactive) and 93.6% (inactive)	104% (inactive) and 97.9% (inactive)	89.3% (inactive)	78.7% (inactive) and 87.7% (inactive)	83.7% (inactive) and 86.1% (inactive)	52.5% (inactive) and 71.8% (inactive)	74.6% (inactive) and 102% (inactive)	68.6% (inactive) and 88.2% (inactive)	62.9% (inactive) and 79.1% (inactive)	78.7% (inactive)	77.4% (inactive) and 89.1% (inactive)	
O=C(Oc1cccc(OC(=O)c2ccccc2)c1)c1ccccc1	73% (inactive) and 102% (inactive)	79.9% (inactive) and 102% (inactive)	97.1% (inactive) and 79.6% (inactive)	111% (inactive) and 98.9% (inactive)	80.4% (inactive) and 101% (inactive)	9.09% (active) and 91.8% (inactive)	101% (inactive) and 94.8% (inactive)	96.1% (inactive) and 100% (inactive)	78.3% (inactive) and 87.9% (inactive)	115% (inactive) and 100% (inactive)	93.2% (inactive)	102% (inactive) and 104% (inactive)	97.8% (inactive) and 99.4% (inactive)	50.4% (inactive) and 90.9% (inactive)	133% (inactive) and 85.7% (inactive)	103% (inactive) and 99.7% (inactive)	102% (inactive) and 96.7% (inactive)	99.2% (inactive) and 91.2% (inactive)	80.4% (inactive) and 107% (inactive)	85% (inactive) and 91.3% (inactive)

— PubChem BioAssay (NCI)
